Source: PubChem (Broad Institute)
esBAF inh = inhibitors of esBAF chromatin remodeling in mouse ES cells; Bmi1-luciferase knock-in reporter, 24 h; 100% = twice the neutral-well signal; AID 602393; 2% of 350,000 active; reporter increase, % at 12.5 µM; in the data active = activation above about 40%; inconclusive = no clear call, values can overlap the other calls;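 note: 0% = median of the plate's neutral control wells and 100% = double that signal; a rise in the Bmi1 reporter signal indicates esBAF inhibition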
Glyco luc inh = blocks N-linked glycosylation in D54 reporter cells; D54 ERlucT glycosylation luciferase reporter, 24 h; percent of 100 nM tunicamycin response; reporter increase, % at 12.5 µM; 0.23% of 360,000 active; AID 588692;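 active = mean luciferase reporter signal, scaled so untreated is 0 and the glycosylation-blocking control 100, at or above a set limit in every replicate; inconclusive = mean reaches the limit but not every replicate does; inactive = mean below the limit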;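 note: luciferase carries N-glycosylation sites so blocking glycosylation raises the light; 0% = median of neutral control wells and 100% = median of 100 nM tunicamycin wells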
PfHsp90 yeast 2 = reduces growth (ATP signal) of yeast expressing P. falciparum Hsp90; AID 504621; 0.32% of 310,000 active; S. cerevisiae expressing PfHsp90, BacTiter-Glo ATP, 48 h; yeast lacking PDR1 and PDR3 efflux regulators; inhibition, % at 9.4 µM;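 active = every replicate shows inhibition above about 80%, whatever the replicate mean, limit read from the data; inconclusive = mean inhibition reaches the set limit but some replicate falls short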;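 note: 0% = DMSO neutral controls and 100% = 20 µM radicicol positive controls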
Wnt bcat act = activates Wnt/beta-catenin signaling in a reporter cell assay; activator, plate reader; activation, % at 9.35 µM; 1.2% of 300,000 active; in the data active = activation above about 30%, passing the limit was not always enough; inconclusive = no clear call, values can overlap the other calls;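 note: 0% = neutral control wells and 100% = positive control wells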
Vif imaging = blocks HIV Vif function; HEK293T cells, Vif self-association by quenched fluorescence, imaging, 24 h; inhibition, % at 7.49 µM; 0.35% of 340,000 active; AID 602346; in the data active = inhibition above about 50%, passing the limit was not always enough; inconclusive = no clear call, values can overlap the other calls; inactive = below about 31%
MITF act = increases MITF-driven TRPM1 promoter luciferase signal; activation, % at 12.5 µM; 0.75% of 300,000 active; SK-MEL-5 TRPM1-promoter luciferase, 24 h; % of positive control, neutral wells = 0; AID 588334;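 active = mean activation of at least 80% with every replicate also reaching 80%; inconclusive = mean reaches 80% but some replicate falls short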;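 note: 0% = neutral control wells and 100% = parthenolide positive control wells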
Starred values were filed as active, the others as inactive; u = inconclusive; x = not tested or not shown. An excerpt weighted towards active compounds, which were near 3% of everything screened.

SMILES	esBAF inh	Glyco luc inh	PfHsp90 yeast 2	Wnt bcat act	Vif imaging	MITF act
COc1cc(CC(=O)O)c(C(C)=O)cc1OC	48*	-1	9	x	-3	-12
COc1ccc2oc(C(=O)N3CCN(S(=O)(=O)c4ccc(F)cc4)CC3)c(C)c2c1	0	-5	15	-1	1	11
COc1cccc(NC(=O)c2nn(C)c3c2CS(=O)(=O)c2ccccc2-3)c1	0	-1	19	3	-2	4
CNC(=O)c1c(Br)cnn1-c1ccc(C)cc1	84*	-3	-14	18	-10	44
CC(=NNC(=S)N1CC2CCC(CC2)C1)c1ccncn1	x	-12	111*	-14	-14	-76
CCCn1nc(C(=O)NNC(=O)c2cccc(S(=O)(=O)NC(C)C)c2)c2ccccc2c1=O	-5	0	3	0	-14	-1
COc1ccc(-c2nc(CS(=O)CC(=O)NC3CCC(C)CC3)c(C)o2)cc1OC (stereo unspecified)	77*	3	-15	12	-1	45
Cc1c([N+](=O)[O-])cc(S(=O)(=O)Nc2ccncc2)cc1[N+](=O)[O-]	9	5	-18	1	66*	6
N#Cc1ccccc1OCC(=O)Nc1ccc2c(c1)OCCCO2	74*	-3	-2	11	-2	x
c1ccc(COc2ccc(Nc3ncnc4nc[nH]c34)cc2)cc1	36	-8	-3	1	-9	82*
O=C(Nc1ccc(Nc2ccccc2)cc1)C(Cl)Cl	x	3	17	3	-4	4
COc1ccc(NC(=O)c2oc3ccccc3c2NC(=O)C2CC2)cc1OC	13	5	-13	1	-6	18
COc1ccc([C@H]2CC(=O)C=C(c3ccc(OC)cc3OC)C2)cc1	0	15	-11	-11	55*	4
O=C(/C=C/c1cccs1)Nc1ccncc1	x	-1	9	7	-5	42
CCc1c(C(=O)Nc2ccc(OC)cc2)[nH]c(C)c1C(C)=O	29	3	13	22	-1	x
CCC(=O)NC(c1ccccc1OC)c1ccc2cccnc2c1O (stereo unspecified)	x	-8	-94	x	-1	-64
c1ccc(CSCc2cn3ccccc3n2)cc1	70*	-5	-39	19	14	72
O=C(COc1ccccc1Cl)Nc1cccnc1	x	0	30	0	8	56
CCOC(=O)C1CCCN(C(=O)c2ccc3nc(-c4cccc(OC)c4)oc3c2)C1 (stereo unspecified)	48*	2	-8	17	-2	26
Cc1ccc(S(=O)(=O)N[C@H]2CC[C@@H](CC(=O)N3CCC(Cc4ccccc4)CC3)O[C@@H]2CO)cc1	6	x	x	x	x	x
CN1CC(=O)N(CC(=O)NC2CCCCC2)C1=O	7	0	-1	0	32	6
Clc1cccc(/C=N/Nc2ncnc3ccccc23)c1	53*	4	56	x	-7	x
CCOC(=O)C(=Cc1ccc(N(C)C)cc1)C(=O)c1ccccc1	x	-1	x	0	-3	x
CN(C)CCCN1C(=O)c2cccc3c(Br)ccc(c23)C1=O	x	40*	11	1	-6	-7
O=c1c2c(nc3cc(-c4ccc(F)cc4)[nH]n13)CCC2	x	-8	7	27	0	87*
SMILES	esBAF inh	Glyco luc inh	PfHsp90 yeast 2	Wnt bcat act	Vif imaging	MITF act
CCc1c(C(=O)Nc2ccc(C)c(C)c2)[nH]c(C)c1C(C)=O	71*	5	-11	12	-8	88*
COc1ccc(Nc2ncnc3ccccc23)c(OC)c1	10	-2	11	-1	x	15
Cc1ccc(S(=O)(=O)NN2C(=O)c3ccccc3NC2c2ccccc2F)cc1 (stereo unspecified)	-5	-2	9	-3	-3	-5
CC(C)c1nnc(NC(=O)c2cc3ccccc3o2)s1	23	-5	-5	27	-8	108*
O=C(c1cccc([N+](=O)[O-])c1)n1nc(-c2ccccc2)nc1NCc1ccccc1	x	-2	2	19	2	9
COc1cc(/C=C2\SC(=S)N(CCC(=O)N3CCCCC3)C2=O)cc(OC)c1OC	-6	70*	-76	2	3	-12
CCOC(=O)N1CCC(NC(=O)C2CCN(C(=O)c3cc4oc(C)cc4n3Cc3c(F)cccc3Cl)CC2)CC1	x	-3	3	1	-16	1
O=C(NN=C1CCC(c2ccccc2)CC1)c1cc2c(s1)CCCC2 (stereo unspecified)	x	2	-25	0	7	0
COc1cccc(C(=O)Nc2cccc(-c3nnc(-c4ccccc4)o3)c2)c1	x	-1	-15	17	0	25
Cc1ccc2nc(NC(=O)CSc3nc(=O)n(CCN(C)C)c4c3CCCC4)sc2c1	2	0	11	3	-2	2
Nc1c(-c2ccccc2)cnn1-c1cccc(C(F)(F)F)c1	54*	-3	5	x	3	56
O=[N+]([O-])c1cc2no[n+]([O-])c2cc1N1CCCCC1	x	1	105*	-1	10	x
CCOc1ccc(C(=O)COC(=O)c2cccc(-n3cnnn3)c2)cc1	74*	-2	33	15	-9	39
O=C(N/N=C/c1ccc(OC2CSC2)cc1)c1ccccc1	67*	7	9	x	x	67
Cc1cccc(N2C(=O)/C(=C\c3ccc(OC(F)F)cc3)c3ccccc3C2=O)c1	x	3	97*	-1	-1	-4
Clc1ccc(N=C2SCCS2)cc1	x	1	10	3	-4	55
Cc1cc(C)nc(NC(=S)Nc2cccc(F)c2)c1	10	0	19	14	0	25
N#C/C(=C\c1ccc([N+](=O)[O-])o1)c1nc2ccccc2[nH]1	x	x	x	-15	x	x
COC(=O)c1ccc2nc(NC(=O)C3CCCCC3)sc2c1	x	-9	5	23	7	38
COc1ccc2c(c1)CC/C2=N\OC(=O)c1ccccc1C	x	-2	15	3	3	117*
O=C(O)/C=C\C(=O)Nc1ccc(Oc2ccc(Br)cc2)cc1	-1	1	6	-1	-18	0
CCCNC(=O)[C@@H]1[C@@H](CO)[C@@H]2Cn3c(ccc(-c4ccc(F)cc4)c3=O)[C@H]1N2C(=O)NC(C)C	2	x	x	x	x	x
CO[C@H]1CN(C)C(=O)c2cc(C#N)ccc2OC[C@@H]2O[C@@H](CC[C@H]2OC)CCN(C)C(=O)[C@@H]1C	-2	x	x	x	x	x
CO[C@@H]1CN(C)C(=O)c2cc(NS(=O)(=O)c3cccc(F)c3)ccc2OC[C@H](C)N(Cc2cc(F)ccc2F)C[C@@H]1C	24	x	x	x	x	x
CCc1ccc(N2C(=O)/C(=C/c3cccs3)N(CC(=O)OC)C2=S)cc1	-4	3	x	x	116*	-6
COc1ccc(S(=O)(=O)N2CCCN(CC(=O)Nc3ccc(NC(C)=O)cc3)CC2)cc1	-9	0	-3	-2	-7	-6
